Test results reported in PubChem BioAssay AID1159580 (chemical genetic matrix, 2015).
Where “and” joins values, the source holds several entries; their conditions need not be identical. Identical values can stand only once. Hit rate of the full screen: of about 5,500 compounds, about 2,000 (36%) were called active. Inconclusive results (about 18%) are left out. No stated cut-off is given here; in the data, active means normalized growth mostly below about 0.91 (no sharp cut-off); inconclusive means no clear call, values can overlap the other calls; inactive means mostly above about 0.92. The list shows a part of the results.

Assay: chemical genetic growth profiling, strain panel (AID 1159580);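 further: tested at 20 µM; growth read once vehicle control cultures reached saturation at 30 °C; 1 = growth at the plate median or of vehicle wells; lower values mean less growth of the strain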
Conditions: S. cerevisiae deletion strains, growth OD

Measured: normalized growth

COP(N)(=O)SC (configuration not stated)
inactive: locus YAL013W, strain DEP1, hits give low values 1 | locus YAL021C, strain ccr4, hits give low values 0.981 | locus YAL026C, strain drs2, hits give low values 1.01 | locus YAL030W, strain snc1, hits give low values 1 | locus YBL061C, strain skt5, hits give low values 1.01 | locus YBR009C, strain hhf1, hits give low values 1.02 | locus YBR021W, strain FUR4, hits give low values 1.01 | locus YBR023C, strain chs3, hits give low values 1.01 | locus YBR171W, strain sec66, hits give low values 1 | locus YBR229C, strain ROT2, hits give low values 0.978 | locus YBR231C, strain swc5, hits give low values 1.01 | locus YBR279W, strain paf1, hits give low values 1.01 | locus YCL011C, strain gbp2, hits give low values 1 | locus YCL016C, strain dcc1, hits give low values 1 | locus YCL029C, strain bik1, hits give low values 1.01 | locus YCL061C, strain MRC1, hits give low values 0.997 | locus YCL069W, strain vba3, hits give low values 1 | locus YCR088W, strain abp1, hits give low values 1 | locus YDL005C, strain med2, hits give low values 1 | locus YDL035C, strain GPR1, hits give low values 1.01 | locus YDL040C, strain nat1, hits give low values 1.01 | locus YDL074C, strain BRE1, hits give low values 0.993 | locus YDL101C, strain DUN1, hits give low values 0.978 | locus YDL134C, strain PPH21, hits give low values 1.01 | locus YDL185W, strain tfp1, hits give low values 1.01 | locus YDL192W, strain arf1, hits give low values 1.01 | locus YDR001C, strain nth1, hits give low values 0.994 | locus YDR069C, strain doa4, hits give low values 1.01 | locus YDR101C, strain arx1, hits give low values 1 | locus YDR137W, strain rgp1, hits give low values 1.01 | locus YDR150W, strain NUM1, hits give low values 0.987 | locus YDR159W, strain sac3, hits give low values 1.02 | locus YDR162C, strain NBP2, hits give low values 0.993 | locus YDR195W, strain ref2 0.999 | locus YDR297W, strain sur2, hits give low values 1 | locus YDR318W, strain mcm21, hits give low values 1.01 | locus YDR334W, strain swr1, hits give low values 1 | locus YDR335W, strain msn5, hits give low values 0.998 | locus YDR388W, hits give low values 1.01 | locus YDR392W, strain spt3, hits give low values 1.01 | locus YDR502C, strain sam2, hits give low values 1.01 | locus YEL003W, strain gim4, hits give low values 1 | locus YEL037C, strain rad23, hits give low values 0.998 | locus YEL061C, strain CIN8 (second series), hits give low values 1.01 | locus YEL061C, strain CIN8, hits give low values 1 | locus YER015W, strain faa2, hits give low values 1.01 | locus YER016W, strain bim1, hits give low values 1.01 | locus YER110C, hits give low values 1.01 | locus YER111C, strain swi4, hits give low values 1.01 | locus YER155C, strain BEM2 (second series), hits give low values 1.02 | locus YER155C, strain BEM2, hits give low values 0.98 | locus YER167W, strain BCK2, hits give low values 1 | locus YFR010W, strain ubp6, hits give low values 0.994 | locus YGL078C, strain dbp3, hits give low values 1.01 | locus YGL086W, strain mad1, hits give low values 1.01 | locus YGL167C, strain pmr1, hits give low values 1.01 | locus YGL173C, strain kem1, hits give low values 1.02 | locus YGL227W, strain vid30, hits give low values 1.01 | locus YGL240W, strain doc1, hits give low values 1.02 | locus YGL248W, strain PDE1, hits give low values 1.01 | locus YGL253W, strain hxk2, hits give low values 0.997 | locus YGR078C, strain PAC10, hits give low values 0.997 | locus YGR135W, strain pre9, hits give low values 0.999 | locus YGR229C, strain SMI1, hits give low values 1 | locus YGR252W, strain gcn5, hits give low values 1.02 | locus YHR013C, strain ard1, hits give low values 0.994 | locus YHR027C, strain rpn1, hits give low values 1 | locus YHR030C, strain SLT2, hits give low values 0.986 and 1.05 | locus YHR079C, strain IRE1 (second series), hits give low values 1.02 | locus YHR079C, strain IRE1, hits give low values 1.07 | locus YHR094C, strain hxt1, hits give low values 1.01 | locus YHR129C, strain ARP1, hits give low values 0.998 | locus YHR142W, strain chs7, hits give low values 0.982 | locus YHR200W, strain rpn10, hits give low values 1.01 | locus YIL066C, strain RNR3, hits give low values 1.03 | locus YIL073C, strain SPO22, hits give low values 1.06 | locus YIL125W, strain kgd1, hits give low values 1 | locus YIR030C, strain dcg1, hits give low values 1.01 | locus YJL092W, strain hpr5, hits give low values 0.998 | locus YJL095W, strain BCK1 (second series), hits give low values 1.01 | locus YJL095W, strain BCK1, hits give low values 0.99 and 1.03 | locus YJL115W, strain asf1, hits give low values 1 | locus YJL129C, strain trk1, hits give low values 0.993 | locus YJL134W, strain LCB3, hits give low values 1 | locus YJL154C, strain vps35, hits give low values 0.998 | locus YJL164C, strain tpk1, hits give low values 1 | locus YJL166W, strain qcr8, hits give low values 1.01 | locus YJL168C, strain set2, hits give low values 1.01 | locus YJL187C, strain SWE1 (second series), hits give low values 1.01 | locus YJL187C, strain SWE1, hits give low values 1.01 | locus YJR043C, strain POL32, hits give low values 1.02 | locus YJR066W, strain TOR1, hits give low values 0.985
